# Screens: PubChem, National Center for Advancing Translational Sciences (NCATS)
# MCF10A rereplic: DNA re-replication induction in MCF 10a cells. MCF 10A DNA re-replication, Hoechst nuclear intensity, 48 h. Potency, µM (highest dose often 46.1 µM), without a hit: top-dose activity, positive = re-replication, most hits filed as activators. hit rate 2.9% among 350,000. AID 624296; also: % of control where 0% means no effect; nearly all actives have a fitted effect of over 50% in size
# SW480 rereplic: DNA re-replication induction in SW480 cells. SW480 DNA re-replication, Hoechst DNA content imaging, 48 h. Potency, µM (doses to about 46.1 µM), for the others: top-dose re-replication activation, actives largely listed as activators. hit rate 1.8% among 340,000. AID 624297; also: % of control where 0% means no effect; nearly all actives have a fitted effect of over 55% in size
#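 Per well, 250 cells were exposed to pinned compound for 48 hr. Nuclear DNA was visualised with Hoechst (40 min, 37 C) and total object intensity recorded by fluorescence scanning.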
# KB-V1 cytotox: kills drug-selected multidrug resistant KB-V1 cells. hit rate 3.4% among 400,000. Potency, µM (titrated, usually from 46.1 µM), hits mostly cytotoxic. KB-V1 MDR cells viability, CellTiter-Glo, 72 h; also: % is scaled to controls: 0 for no effect and ±100 for the full control effect; nearly all actives have a fitted effect of over 60% in size
#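 Cytotoxicity via CellTiter-Glo luminescence after 72 h compound exposure at 37 degrees C. Cells: drug-selected KB-V1 line, DMEM phenol-red free plus 10% FBS. Compounds tested at multiple concentrations; normalized data fitted to concentration-effect curves.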
# PINK1 expr mod: changes PINK1 expression; Potency, µM (titrated, usually from 76.6 µM), for inactives: at the highest dose activation (PINK1 increase), usual class: activators; PINK1 immunofluorescence, high-content cytometry, 24 h; AID 624263; hit rate 0.2% among 410,000; active = well fitted activation curve with a large enough effect; inconclusive = small, poorly fitted or top-dose-only effect; cell line not stated here; also: % of control where 0% means no effect; nearly all actives have a fitted effect of over 65% in size
#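 Compound titrations (5 concentrations, 24 h) on a stable cell line; DMSO and CCCP controls. Endpoint: fixed-cell PINK1 immunofluorescence with mitochondrial, cell and nuclear markers, scanned by microplate cytometer.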
# KB-3-1 cytotox: KB-3-1 parental cell cytotoxicity; KB-3-1 viability, CellTiter-Glo ATP luminescence, 72 h; Potency, µM (doses to about 46.1 µM), hits mostly cytotoxic; hit rate 1.4% among 400,000; AID 1347075; also: % is scaled to controls: 0 for no effect and ±100 for the full control effect; nearly all actives have a fitted effect of over 60% in size
#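 KB-3-1 cells, DMEM (no phenol red) + 10% FBS; compound by pin transfer, 72 h, 37 °C. Readout: CellTiter-Glo luminescence after 10 min. Data normalized, curve-fitted.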
# Active calls of the source: *; i = inactive; ? = inconclusive; / = no result shown; [ ] = another dose, or the depositor's remark. A selection: hits, their analogues and other compounds. The true share with any hit is near 6.7%. Unless noted, calls follow the shape of the dose curve; as a rule, active = well fitted curve in the direction sought with a large enough effect; inconclusive = small, poorly fitted or top-dose-only effect, or another doubt; inactive = no such curve, though single readings can be large; an effect the other way counts as inactive or inconclusive. Potency is read from the fitted curve at half-maximal effect.
SMILES,MCF10A rereplic,SW480 rereplic,KB-V1 cytotox,PINK1 expr mod,KB-3-1 cytotox
CCCN1C(=O)c2cccc3c(N4CCCCC4)ccc(c23)C1=O,3.7µM*,/,?,4%,i
COc1ccc(CNC(=O)c2cnn(-c3ncc4c(n3)-c3ccccc3CC4)c2C)cc1OC,/,/,/,1%,/
COCCn1c(-c2ccccc2)cnc1SCC(=O)Nc1cccc2ccccc12,?,8%,5.2µM*,3%,i
CCOC(=O)C1(Cc2ccccc2C(F)(F)F)CCN(C2CCN(C(C)C)CC2)CC1,18µM*,-2%,?,3%,i
COc1ccc(S(=O)(=O)N2CCC(n3c(C(F)(F)F)nc4cccnc43)CC2)cc1OC,/,/,?,0%,?
O=C(c1ccco1)N1CCN(C(=O)C(Sc2ccccc2)c2ccccc2)CC1 (configuration not stated),?,-4%,21µM*,-2%[38.3 µM],?
CSc1ccc(/C=N/n2c(Cc3ccc(Br)cc3)n[nH]c2=S)cc1,28%,?,i,10%,i
COc1cc(-c2ccc(NC(=O)CN3CCC(C)CC3)c(OC)c2)ccc1NC(=O)CN1CCC(C)CC1,?,-2%,16µM*,5%,?
CO/N=C(/CNC(=O)c1ccccc1Cl)c1ccc(Cl)cc1,-2%,-73%,23µM*,1%,i
CCOc1ccc(NC(=O)CCC(=O)NNC(=O)COc2ccc(C)cc2)cc1,-4%,-1%,i,5%,i
CS(=O)(=O)c1ccccc1C(=O)N(CCc1ccccc1)Cc1ccccc1,14%,6%,?,2%,i
COc1ccc(OC)c(NS(=O)(=O)c2ccc(N3CCCC3=O)cc2)c1,?,0.82µM*,2.1µM*,13%,0.82µM*
CNC(=S)NNC(=O)c1oc2nc(-c3ccccc3)cc(C)c2c1N,2.6µM*,6.5µM*,i,0%,i
Nc1nonc1-n1nnc(C(=O)N/N=C/c2ccc(Br)cc2)c1CSC1=NCCS1,?,?,i,?,?
Cc1ccc(C)c(N2CCN(C(=O)c3ccc4c(c3)c(C)c(C)n4C)CC2)c1,5.2µM*,?,i,17%,?
CC(=O)c1c(C)oc2ccc(NS(=O)(=O)c3ccc(C)cc3)cc12,7%,5%,?,4%,i
O=C(CN1CCOCC1)Nc1cccc(C(=O)Nc2cccc(C(F)(F)F)c2)c1,1%,-5%,i,0%,i
CCN(CC)S(=O)(=O)c1cccc(C(=O)NCCc2ccccc2)c1,4%,-3%,9.2µM*,3%[38.3 µM],i
CCc1nnc(NC(=O)c2ccc(N(C)S(=O)(=O)c3ccccc3)cc2)s1,-3%,-8%,6.5µM*,4%[38.3 µM],i
N#Cc1cccc(NC(=O)N2CC3(CCN(C(=O)c4ccco4)CC3)C2)c1,/,/,/,-1%,/
COc1cccc(C2C=C(c3ccc(Br)s3)Nc3ncnn32)c1OC (configuration not stated),0%,-34%,5.2µM*,4%,?
COc1cc2c(cc1NCc1ccc3c(c1)OCO3)oc1ccccc12,10%,-4%,i,2%,?
C(=Cc1cccnc1)c1ccncc1,0%,-2%,i,-3%,i
O=c1c2c3c(sc2ncn1/N=C/c1ccc([N+](=O)[O-])o1)CCCC3,4.1µM*,12µM*,21µM*,4%,21µM*
COc1cc(C2Nc3ccccc3-c3nnc(SCc4ccc(C)cc4)nc3O2)cc(OC)c1O (configuration not stated),/,/,i,0%,i
SMILES,MCF10A rereplic,SW480 rereplic,KB-V1 cytotox,PINK1 expr mod,KB-3-1 cytotox
CCc1ccc(CSc2nc(-c3ccccc3OC)nc3c2Cc2c(CO)cnc(C)c2O3)cc1,/,/,i,-1%,i
COc1ccccc1C(=O)NCC(c1cccs1)N1CCc2ccccc21 (configuration not stated),18µM*,14%,?,1%,?
O=c1[nH]c2cc([N+](=O)[O-])cc(Cl)c2c2ccccc12,/,/,12µM*,0%,i
CCOC(=O)/C=C1\SCC(=O)N1CC(=O)Nc1ccc2c(c1)CCC2,9.2µM*,?,?,0%[38.3 µM],i
Cc1cc(Nc2cccc(F)c2)nc(NCc2ccccc2)n1,?,?,8.2µM*,-1%,?
CCN1CCN(c2ccc(NC(=O)Cc3ccccc3)cc2)CC1,-3%,-4%[9.22 µM],i,0%,i
COCC(C)n1c(C)cc(C(=O)CSc2nc3ccccc3c(=O)[nH]2)c1C (configuration not stated),?,-2%,2.6µM*,4%[38.3 µM],21µM*
COc1ccc(CCC(C)NCC2CCCCC2)cc1 (configuration not stated),?,?,21µM*,-1%,?
COc1ccc(N2C(=O)C(C)(C)C2c2c(O)ccc3ccccc23)cc1 (configuration not stated),?,?,i,?,i
CCCc1cc(-c2nc(N)ncc2-c2ccc3c(c2)OCCCO3)c(O)cc1OC,?,?,2.9µM*,-3%,i
OCC[C@H]1C[C@@H](O)[C@H](O)[C@]2(OCCc3ccccc32)O1,-42%,-5%,i,-1%,i
COc1cccc(OC)c1C(=O)N1CCN(C(=O)c2ccc(-c3ccccc3)cc2)CC1,16%,-5%,i,1%,i
CCOC(=O)C1=C(C)NC(C)=C(C(=O)OCC)C1/C=C/c1ccccc1OC,?,23µM*,21µM*,?,i
CC(=O)N1CC(C)Sc2ccc(S(=O)(=O)NCCc3ccc(C)cc3)cc21 (configuration not stated),?,-29%,i,0%,i
CCc1ccc(NS(=O)(=O)c2ccc(OC)c(C)c2)cc1,?,6%,18µM*,1%[38.3 µM],i
COc1ccc(OC)c(COC(=O)c2cccc(S(=O)(=O)N3CCCCC3)c2)c1,?,?,i,-1%,i
COc1ccc(-c2cn(-c3ccccc3)c(=S)[nH]2)cc1OC,2%,-5%,i,-1%,3.3µM*
O=C(N/N=C/c1cc(Br)cc([N+](=O)[O-])c1O)c1ccc(NC(=O)c2ccc(F)cc2)cc1,6%,?,i,2%,i
CCn1c2ccccc2c2cc(/C=N/NC(=O)c3ccc(O)cc3)ccc21,?,?,21µM*,0%,?
O=C(NC1CCN(Cc2ccccc2)C1)c1cnn(-c2ncc3c(n2)-c2ccccc2CC3)c1C1CC1 (configuration not stated),/,/,/,1%,/
O=C(Nc1nc(-c2ccco2)c(-c2ccco2)s1)c1c(F)cccc1Cl,20%,-1%,i,13%,i
O=C1CNC(=O)c2cc(Cl)ccc2N1,/,/,i,0%,i
COC(=O)C1=C(C(=O)OC)C(C(=O)OC)N2C=CC=CC2=C1C(=O)OC (configuration not stated),/,/,i,4%,i
